# Assay outcomes (PubChem BioAssay)
# Most compounds without a hit are left out; they make up all but 2.8% or so of the library.
# SENP8 block-1 – inhibitors of human SENP8 protease. purified SENP8, Z-RLRGG-aminoluciferin cleavage, luminescence. inhibition, % at 10 µM. 330,000 tested, 1.2% active; in the data active = inhibition above about 50%
# Target sequence (Q96LD8 whole entry, looked up): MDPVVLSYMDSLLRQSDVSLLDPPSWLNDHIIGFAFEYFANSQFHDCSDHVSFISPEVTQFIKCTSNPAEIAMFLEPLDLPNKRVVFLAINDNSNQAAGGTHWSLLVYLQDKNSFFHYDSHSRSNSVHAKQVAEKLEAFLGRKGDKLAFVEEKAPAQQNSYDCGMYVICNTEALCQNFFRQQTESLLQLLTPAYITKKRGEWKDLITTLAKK
# HSP90 refold inh – inhibitors of HSP90 luciferase refolding in rabbit reticulocyte lysate | luciferase refolding luminescence, 3 h | inhibition, % at 5.6 µM | 290,000 tested, 0.91% active;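 active = inhibition above the screen-wide mean plus 3 SD, computed separately per campaign, cut at about 16% in these data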;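 note: 0% = DMSO wells and 100% = 60 µM geldanamycin wells; inhibitors lower the luminescence because luciferase stays unfolded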
# SENP7 inh – blocks the human protease SENP7; 330,000 tested, 1.5% active; inhibition, % at 5 µM; recombinant SENP7, Z-RLRGG-aminoluciferin luminescence, 40 min; Q9BQF6;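 active = inhibition above about 50% at the single test dose, limit read from the data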;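 note: plate controls were DMSO with enzyme for no effect and no enzyme buffer wells for full effect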
# SENP6 block – SENP6 protease inhibition. 330,000 tested, 1.8% active. Q9GZR1. Recombinant SENP6 catalytic domain, aminoluciferin luminescence. inhibition, % at 10 µM. AID 2599;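 active = inhibition above about 50% at the single tested dose, limit read from the data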;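 note: plate controls were DMSO wells with enzyme for no effect and DMSO wells lacking enzyme for full effect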
# SENP8 block-2 – SENP8 (human) protease inhibition | AID 602440 | inhibition, % at 20 µM | recombinant SENP8, Nedd8 substrate fluorescence | 360,000 tested, 0.64% active; in the data active = inhibition mostly above about 40%, no sharp cut-off; inactive = mostly below about 27%
# SENP8 confirm – confirmation of human SENP8 protease inhibitors. shares compounds with SENP7 inh. inhibition, % at 12.5 µM. AID 488912. 6,200 tested, 40% active. Recombinant SENP8, Z-RLRGG-aminoluciferin luminescence, 60 min;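 active = mean inhibition across replicates above about 50%, limit read from the data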
# SENP6 conf – confirmation of human SENP6 protease inhibitors. shares compounds with SENP7 inh. recombinant SENP6, Z-RLRGG-aminoluciferin luminescence. inhibition, % at 12.5 µM. 6,200 tested, 58% active
# SENP7 conf – confirmation of human SENP7 protease inhibitors | shares compounds with SENP7 inh | recombinant SENP7, Z-RLRGG-aminoluciferin luminescence, 40 min | inhibition, % at 12.5 µM | 6,200 tested, 69% active | AID 488917
# Casp3 select – inhibits human caspase-3 in SENP selectivity test; shares compounds with SENP7 inh; purified caspase-3, Z-DEVD-aminoluciferin luminescence, 60 min; inhibition, % at 12.5 µM; 6,200 tested, 60% active;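 active = mean inhibition above about 50%, limit read from the data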;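 note: plate controls were enzyme with DMSO for no effect and wells without caspase-3 for full effect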
# Target sequence (P42574 28-227 limits assumed): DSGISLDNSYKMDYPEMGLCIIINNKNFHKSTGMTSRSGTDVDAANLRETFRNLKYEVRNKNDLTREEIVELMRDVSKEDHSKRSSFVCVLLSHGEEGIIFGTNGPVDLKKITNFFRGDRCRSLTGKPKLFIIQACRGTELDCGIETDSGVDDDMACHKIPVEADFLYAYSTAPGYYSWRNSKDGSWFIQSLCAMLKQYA
# Luc interf – luminescence interference (SENP counter-screen); shares compounds with SENP7 inh; Pre-incubated SENP8/Z-RLRGG-aminoluciferin, luciferase luminescence interference; inhibition, % at 12.5 µM; 6,200 tested, 39% active;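 active = mean inhibition above about 50% when retested at one dose, limit read from the data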;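 note: plate controls were DMSO wells with completed reaction for no effect and substrate without enzyme for full effect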
# Starred values were filed as active, the others as inactive; i = inactive; . = no result shown; ! = a repeat was not active.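 Rule for the calls, unless noted: active = mean inhibition above about 50% in the one-dose retest (limit read from the data); inactive = the rest.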
SMILES,SENP8 block-1,HSP90 refold inh,SENP7 inh,SENP6 block,SENP8 block-2,SENP8 confirm,SENP6 conf,SENP7 conf,Casp3 select,Luc interf
COc1cc(/C=C(\C#N)c2nc3ccccc3o2)ccc1O,90*,2,80*,95*,-53,94*,94*,99*,86*,41
Cc1cc(NC(=O)c2ccc3c(c2)OCO3)ccc1NC(=O)c1ccco1,91*,2,92*,91*,21,8,90*,100*,96*,90*
CCOc1ncccc1C(=O)OCC(=O)c1cc(C)n(Cc2ccco2)c1C,37,5,36,71*,4,70*,66*,87*,58*,26
O=C(/C=C/c1ccccc1Cl)Nc1cccnc1,86*,6,93*,93*,14,13,92*,100*,89*,90*
O=C(Nc1ccc(F)cc1)c1cccc(NC(=O)C2C3CC4OC(=O)C2C4C3)c1 (stereo not given),1,-5,-6,-3,15,.,.,.,.,.
Nc1c(C(=O)NCc2ccccc2)c2nc3ccccc3nc2n1CCCN1CCOCC1,63*,5,22,74*,-410,0,7,-2,-4,-5
O=c1oc2ccccc2cc1-c1nc(-c2ccccc2)no1,57*,1,82*,38,i,11,28,29,25,-3
Cc1ccc(NC(=O)c2noc3c2CCCCC3)cc1,7,14,19,34,9,.,.,.,.,.
COc1cccc(C(=O)/C=C/Nc2cccc(O)c2)c1,95*,3,100*,96*,-78,99*,100*,103*,98*,98*
Cc1cc(NC(=O)C(C)SCC(=O)Nc2ccc(C(=O)OC(C)C)cc2)no1 (stereo not given),.,.,.,.,11,.,.,.,.,.
CC1CCN(C2=C(NS(=O)(=O)c3ccccc3)C(=O)c3ccccc3C2=O)CC1,17,-1,17,49,33,.,.,.,.,.
COc1ccccc1OCc1nc2ccccc2n1C,-2,1,9,15,14,.,.,.,.,.
CCCCc1cc(=O)oc2cc(C)cc(OCC(=O)Nc3ccccn3)c12,31,5,13,53*,-256,40,34,68*,76*,53*
CCOC(=O)[C@]12CCCC=C1N(CCc1ccc(OC)c(OC)c1)C(=O)[C@H](CC(=O)NCCCN1CCCC1=O)C2,.,.,.,.,13,.,.,.,.,.
O=C(Nc1ccc(C(=O)O)cc1)Nc1cccc2ccccc12,17,1,34,58*,-74,38,34,65*,62*,34
COc1ccc(/C=C/C(=O)NCC(=O)N/N=C/c2cc(Br)ccc2OC)cc1,-3,2,84*,-6,4,3,0,-1,-2,-2
COc1cc(C(=S)N2CCOCC2)ccc1OC(=O)c1ccccc1[N+](=O)[O-],-2,0,-1,-6,6,.,.,.,.,.
Cc1nnc(NC(=O)CSc2cn(CCNC(=O)c3ccccc3)c3ccccc23)s1,-9,13,10,-8,30,.,.,.,.,.
O=C(N/N=C/c1sc2ccccc2c1O)c1cccc2ccccc12,.,6,.,.,-68,.,.,.,.,.
Cc1ccc(C(=O)CC(=O)c2ccccc2)cc1,70*,-2,66*,75*,20,-4,66*,91*,50*,44
COc1cccc(C2=NC(C)(C)NC(c3ccccc3O)C2)c1 (stereo not given),-3,-1,5,19,-47,.,.,.,.,.
C[C@H]1CC[C@H]2C(=O)N3[C@H](c4cccc(N5CCCC5=O)c4)[C@@H](C)CC[C@H]3C(=O)N2[C@@H]1c1cccc(N2CCCC2=O)c1,6,-2,0,-7,.,.,.,.,.,.
Oc1ccc(-c2nc3ncccn3c2Nc2ccc3c(c2)OCO3)cc1,17,0,93*,86*,13,9,8,-7,-3,6
O=C(N=Nc1c(O)[nH]c2ccccc12)Nc1ccccc1,.,.,.,.,15,.,.,.,.,.
CC(C)c1cc(C(=O)Nc2cccc(Cl)c2)no1,89*,6,91*,89*,18,94*,96*,102*,92*,88*
SMILES,SENP8 block-1,HSP90 refold inh,SENP7 inh,SENP6 block,SENP8 block-2,SENP8 confirm,SENP6 conf,SENP7 conf,Casp3 select,Luc interf
CCN1CCN(C(=O)Cn2ncc3c([nH]c4ccccc43)c2=O)CC1,2,-5,-5,-11,-11,.,.,.,.,.
O=C(/C=C/Nc1ccccc1C(=O)O)c1cccs1,82*,0,21,92*,-51,4,96*,102*,98*,93*
c1ccc(-c2n[nH]c(-c3ccccn3)n2)nc1,26,1,59*,66*!,6,53*,51*,78*,84*,61*
O=C(Nc1ccccc1C(=O)Nc1ccccc1)c1cccs1,2,-1,9,-8,3,.,.,.,.,.
CCCCNC(=O)c1sc(=S)n2c1[nH]c(=O)c1ccccc12,21,-4,-1,85*,29,49,41,17,3,21
CCOC(=O)C1CCN(Cc2ccc(OC)c(OCc3ccccc3)c2)CC1,-6,-4,-99,-26,31,.,.,.,.,.
O=Cc1ccc(-c2nc3ccccc3s2)o1,70*,13,80*,63*,-358,-3,70*,87*,82*,23
O=C(OCc1ccc(Cl)c(Cl)c1)c1ccc[nH]1,47,1,33,59*,15,54*,51*,82*,26,71*
N#Cc1ccsc1NC(=O)COC(=O)c1cc(Br)ccc1O,89*,-1,85*,95*,-70,75*,82*,87*,70*,23
CCOc1ccc2cc(C3CC(c4ccco4)=NN3S(C)(=O)=O)c(Cl)nc2c1 (stereo not given),-9,-1,-2,-10,-2,.,.,.,.,.
COc1cccc(Nc2ncccc2C(=O)Nc2ccccc2)c1,-8,-3,-10,-6,17,.,.,.,.,.
O=C(NC(=S)Nc1ccc2c(c1)OCCO2)c1ccccc1,49,10,25,76*,12,59*,61*,88*,54*,59*
CCC/C(O)=C1\C(=O)CC(C)(C)CC1=NCCO,-6,-1,0,-15,17,.,.,.,.,.
C/C(=N\Nc1ccccn1)c1ccc(S(=O)(=O)NCc2ccco2)cc1,-9,-4,-16,-11,28,.,.,.,.,.
COc1cc(NC(=O)c2csc3c2CCCC3)ncn1,47,1,-1,61*,12,11,5,12,10,6
O=C(Nc1sc(-c2ccccc2)cc1C(=O)O)c1ccccc1,66*,-8,28,84*,-321,-11,74*,74*,27,60*
